Here are results for nine compounds from PubChem BioAssay.

Molecules are shown by their SMILES. Calls of active or inactive are those of the source. Unless noted, the rule behind the calls is not given here.

The nature of assay [1]: compound effects on lung adenocarcinoma cell viability – A549, calcein-AM fluorescence, 48 h, basal, profiling panel (AID 1162). Note: test concentration not given here. The following applies: higher = more signal.
Assay [2] in a line: compound effects on differentiated 3T3-L1 adipocyte viability – cell-based, 3T3-L1 adipocytes, calcein-AM fluorescence, 48 h, basal, profiling panel (AID 1163). Note: test concentration not given here. The following applies: 3T3-L1 adipocytes viability, higher = more signal.
The nature of assay [3]: compound effects on hepatocellular carcinoma cell viability – HepG2, calcein-AM fluorescence, 48 h, basal, profiling panel (AID 1164). Note: test concentration not given here. As to conditions: higher = more signal.
Assay [4] is described as follows: compound effects on multiple myeloma cell viability – MM1S, calcein-AM fluorescence, 48 h, basal, profiling panel (AID 1165). Note: test concentration not given here. As to conditions: higher = more signal.
Assay [5] in a line: calcein-AM signal in unstimulated myeloma cells – cell-based, calcein-AM fluorescence, 48 h, PK04 Diversity Set, profiling panel (AID 1166).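 Note: cells grown under basal conditions without added stimulus; test concentration not given here.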 The following applies: RPMI8226 myeloma viability, higher = more signal.
Assay [6] can be described thus: JC-1 mitochondrial signal, unstimulated HepG2 cells – cell-based, JC-1 fluorescence, 24 h, 100 nL compound, profiling panel (AID 1167). Note: test concentration not given here. The following applies: HepG2 mitochondrial potential, higher = more signal.
Assay [7] in a line: JC-1 mitochondrial signal, unstimulated adipocytes – cell-based, JC-1 fluorescence, 3T3-L1 adipocytes, 24 h, 100 nL compound, profiling panel (AID 1168). Note: test concentration not given here. As to conditions: JC-1 mitochondrial fluorescence, higher = more signal, called active from +8 up or from −8 down.
Assay [8] can be described thus: JC-1 mitochondrial signal, unstimulated myeloma cells – cell-based, JC-1 fluorescence, RPMI8226, 24 h, 100 nL compound, profiling panel (AID 1169). Note: test concentration not given here. The following applies: JC-1 mitochondrial potential fluorescence, higher = more signal.
A short description of assay [9]: JC-1 mitochondrial signal, unstimulated MM1S myeloma – cell-based, JC-1 fluorescence, 24 h, 100 nL compound, profiling panel (AID 1170). Note: test concentration not given here. The following applies: MM1S mitochondrial potential, higher = more signal.
Assay [10] in a line: resazurin metabolic signal in A549 cells – cell-based, resazurin fluorescence, 24 h, PK04 Diversity Set, profiling panel (AID 1171). Note: test concentration not given here. As to conditions: A549 viability, higher = more signal, called active from +8 up or from −8 down. For orientation: Alamar Blue is a resazurin reagent that responds to reducing activity.
Assay [11] in a line: resazurin metabolic signal in HepG2 cells – cell-based, resazurin fluorescence, 24 h, PK04 Diversity Set, profiling panel (AID 1172). Note: test concentration not given here. As to conditions: HepG2 viability, higher = more signal.
Assay [12] is described as follows: budding yeast growth changes without added modifier – OD600, strain BY4716, 24 h, basal condition, primary screen (AID 1173). The following applies: S. cerevisiae BY4716 growth, OD600, 24 h; higher = more signal, called active from +8 up or from −8 down.
Assay [13] is described as follows: viability profiling in MM1S myeloma cells – cell-based, resazurin fluorescence, basal, 24 h, PK04 Diversity Set, profiling panel (AID 1174). Note: test concentration not given here. The following applies: higher = more signal, called active from +8 up or from −8 down.
For assay [14], the target named is Dihydroorotate dehydrogenase (quinone), mitochondrial (Plasmodium falciparum (isolate 3D7)) (UniProt Q08210). The experiment in a line: inhibition of P. falciparum DHODH – biochemical, C-terminal His tag, absorbance 600 nm, primary screen (AID 1175).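 Note: recombinant parasite enzyme with a five histidine tag at its C terminus; test concentration not given here.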 The following applies: PfDHODH enzyme, DCIP absorbance 600 nm; higher = more signal, called active from +8 up or from −8 down.
Sequence of Dihydroorotate dehydrogenase (quinone), mitochondrial (Plasmodium falciparum (isolate 3D7)) (Q08210 whole entry, looked up): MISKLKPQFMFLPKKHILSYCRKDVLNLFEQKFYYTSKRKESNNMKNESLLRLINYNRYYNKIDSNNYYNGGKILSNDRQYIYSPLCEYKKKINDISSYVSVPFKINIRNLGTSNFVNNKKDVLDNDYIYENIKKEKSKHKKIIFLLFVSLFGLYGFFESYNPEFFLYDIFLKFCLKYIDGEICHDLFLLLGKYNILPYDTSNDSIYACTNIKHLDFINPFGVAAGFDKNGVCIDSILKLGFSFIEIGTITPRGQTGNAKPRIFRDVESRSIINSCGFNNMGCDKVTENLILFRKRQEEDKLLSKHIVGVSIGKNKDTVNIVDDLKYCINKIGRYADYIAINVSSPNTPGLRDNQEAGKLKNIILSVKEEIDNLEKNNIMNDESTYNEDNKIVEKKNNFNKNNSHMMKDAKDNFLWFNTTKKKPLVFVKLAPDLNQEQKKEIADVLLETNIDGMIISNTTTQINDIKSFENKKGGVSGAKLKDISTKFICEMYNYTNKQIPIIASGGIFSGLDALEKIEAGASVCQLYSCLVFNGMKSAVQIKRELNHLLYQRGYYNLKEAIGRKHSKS

Assay [15] can be described thus: inhibition of PAO1 biofilm formation – strain PAO1, LB-PBS medium, absorbance 600 nm, primary screen (AID 1176). Note: test concentration not given here. As to conditions: P. aeruginosa PAO1 growth/biofilm, A600, 12 h; higher = more signal.
Assay [16] can be described thus: growth modulation of vineyard yeast isolate – strain RM11-1a, OD600, basal, 24 h, primary screen (AID 1177).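 Note: cultures grown under basal conditions with no added stressor; test concentration not given here.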 As to conditions: S. cerevisiae RM11-1a growth, OD600, 24 h; higher = more signal, called active from +8 up or from −8 down.
A short description of assay [17]: growth of efflux-deficient E. coli DRC39 – strain DRC39, OD650, 24 h, E. coli filamentation inducers, primary screen (AID 1178).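 Note: growth measured as culture turbidity by optical density at 650 nm; test concentration not given here.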 As to conditions: E. coli DRC39 acrAB, higher = more signal, called active from +8 up or from −8 down.
Assay [18] is described as follows: growth of efflux-deficient E. coli DRC39 – strain DRC39, OD650, 48 h, E. coli filamentation inducers, primary screen (AID 1179).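 Note: screen aims at cell division blockers that make cells filament.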 The following applies: E. coli DRC39 delta-acrAB growth, higher = more signal, called active from +8 up or from −8 down.
Assay [19] in a line: viability profiling in RPMI8226 myeloma cells – cell-based, resazurin fluorescence, basal, 24 h, PK04 Diversity Set, profiling panel (AID 1180).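 Note: RPMI8826 multiple myeloma cell line at 5000 cells per well; test concentration not given here.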 As to conditions: higher = more signal.
Assay [20] has as its target E3 ubiquitin-protein ligase XIAP (Homo sapiens) (UniProt P98170). As to the kind of experiment: small molecules binding XIAP protein – biophysical, small-molecule microarray, fluorescence 635 nm, primary screen (AID 1181).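 Note: score merges 667 nm emission and signal to noise over triplicate slides.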 As to conditions: higher = more signal.

Sequence of E3 ubiquitin-protein ligase XIAP (Homo sapiens) (P98170 whole entry, looked up): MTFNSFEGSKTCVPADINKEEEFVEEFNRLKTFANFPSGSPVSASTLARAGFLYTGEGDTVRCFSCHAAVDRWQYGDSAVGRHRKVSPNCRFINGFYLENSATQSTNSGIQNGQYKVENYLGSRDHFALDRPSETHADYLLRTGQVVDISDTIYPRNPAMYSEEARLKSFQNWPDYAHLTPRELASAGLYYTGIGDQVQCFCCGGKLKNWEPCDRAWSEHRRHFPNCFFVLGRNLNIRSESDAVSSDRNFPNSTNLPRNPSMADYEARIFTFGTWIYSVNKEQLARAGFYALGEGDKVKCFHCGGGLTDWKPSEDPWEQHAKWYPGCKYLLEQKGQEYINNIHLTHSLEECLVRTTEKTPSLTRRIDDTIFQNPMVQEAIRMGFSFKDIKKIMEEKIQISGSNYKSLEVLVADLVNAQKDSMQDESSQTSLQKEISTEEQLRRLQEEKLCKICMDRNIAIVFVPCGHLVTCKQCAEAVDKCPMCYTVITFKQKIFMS

Turning to `Cc1ccc(S(=O)(=O)N2[C@@H](c3ccccc3)C(C(=O)O)=CC[C@H]2c2ccc(C#N)cc2)cc1`, the z-score in assay [1] was -0.283; in assay [2], -0.287; in assay [3], -0.187; in [4], -0.44; in assay [5], -0.471; in assay [6], -0.556. Besides, the z-score was -0.633 (inactive) in [7]; -0.748 in assay [8]; 0.226 in [9]; -0.748 (inactive) in assay [10]; -0.847 in [11]; -0.647 (inactive) in assay [12]. Besides, the z-score was -1.35 (inactive) in assay [13]; 0.0794 (inactive) in [15]; 0.11 (inactive) in assay [16]; -0.674 (inactive) in assay [17]; -0.841 (inactive) in assay [18]; -1.28 in assay [19]. For the same compound, the composite z-score is 0.0114 (inactive) in assay [14] and 0.15 in assay [20].

`COCCCNC(=O)[C@@H]1c2ccccc2C(=O)N(C2CCCCC2)[C@H]1c1ccc(CO)cc1`: the z-score was 1.83 in assay [1]; 1.15 in assay [2]; 1.05 in assay [3]; 0.777 in [4]; -0.559 in assay [5]; 2.49 in [6]. For the same compound, the z-score in assay [7] is -0.154 (inactive); in assay [8], 0.107; in [9], -1.17; in assay [10] it was 1.19 (inactive); in assay [11], 0.559; in assay [12] it was -0.32 (inactive). Besides, the z-score was 0.614 (inactive) in assay [13]; 0.745 (inactive) in assay [15]; -0.611 (inactive) in [16]; 0.0359 (inactive) in assay [17]; -0.122 (inactive) in [18]; 0.505 in [19]. Further, the composite z-score in assay [14] is -0.271 (inactive); in assay [20], -0.0773.

For the compound `COCCOC(=O)N1C(=O)[C@@]2(c3cc(C#Cc4ccc(OC)cc4)ccc31)[C@H](C(=O)Nc1nc3ccccc3s1)[C@H]1C(=O)O[C@H](c3ccccc3)[C@H](c3ccccc3)N1[C@@H]2c1ccccc1OCCO`, the z-score is -0.49 in assay [1]; 1.31 in assay [2]; 0.195 in [3]; -1.35 in assay [4]; -0.213 in [5]; -2.46 in assay [6]. Moreover, the z-score in assay [7] is 3.66 (inactive); in assay [8], -0.678; in assay [9] it was -0.881; in assay [10], 0.027 (inactive); in assay [11], 1.17; in assay [12], 0.86 (inactive). Moreover, the z-score was 1.34 (inactive) in assay [13]; 1.89 (inactive) in [15]; 0.972 (inactive) in assay [16]; 0.285 (inactive) in assay [17]; 0.376 (inactive) in assay [18]; 1.85 in assay [19]. The values for the composite z-score in assay [14] and in assay [20] were -0.882 (inactive) and -0.221, respectively.

For the compound `COCCOC(=O)N1C(=O)[C@@]2(c3cc(C#CCNC(N)=O)ccc31)[C@H](C(=O)NC[C@H](O)c1ccccc1)[C@H]1C(=O)O[C@H](c3ccccc3)[C@H](c3ccccc3)N1[C@@H]2c1ccc(OCCO)cc1`, the z-score is -0.877 in assay [1]; -0.116 in assay [2]; -1.07 in [3]; -0.286 in [4]; 0.995 in assay [5]; -1.61 in [6]. Further, the z-score is 0.213 (inactive) in assay [7]; 0.418 in assay [8]; -0.193 in assay [9]; 0.637 (inactive) in [10]; 0.774 in assay [11]; 2 (inactive) in [12]. The z-score is -0.118 (inactive) in assay [13]; 2.28 (inactive) in assay [15]; 2.87 (inactive) in assay [16]; -0.0238 (inactive) in assay [17]; -0.63 (inactive) in [18]; 0.381 in assay [19]. The composite z-score is 1.14 (inactive) in assay [14] and 0.135 in assay [20].

Regarding `C=C(COC)C(=O)CC[C@@H](OC(C)=O)c1ccc(OCCO)cc1`, the z-score in assay [1] is 0.453; in [2], 0.327; in assay [3], -0.446; in assay [4], -3.18; in [5], -0.311; in [6] it was -1.28. The z-score in assay [7] was -0.979 (inactive); in [8], -0.652; in assay [9], -0.655; in [10], -0.412 (inactive); in assay [11], -0.487; in assay [12] it was -0.997 (inactive). The z-score in [13] was -0.487 (inactive); in [15] it was 0.98 (inactive); in assay [16], 0.423 (inactive); in assay [17], -0.623 (inactive); in [18], -0.432 (inactive); in assay [19], -0.781. The results for the composite z-score in assay [14] and in [20] were -5.2 (inactive) and -0.0848, respectively.

`COc1ccc([Si](C)(C)[C@H]2[C@H](CC(=O)N3Cc4ccccc4C[C@H]3CO)O[C@@]3(C(=O)N(Cc4cccc(N5C(=O)c6cccc7cccc5c67)c4)c4ccccc43)[C@@H]2C)cc1`: the z-score is 0.653 in assay [1]; 0.986 in [2]; -0.475 in [3]; -2.54 in assay [4]; -4.12 in assay [5]; 0.813 in [6]. Also, the z-score is 0.611 (inactive) in assay [7]; -1.19 in assay [8]; -1.72 in assay [9]; -1.02 (inactive) in assay [10]; -0.539 in assay [11]; -0.563 (inactive) in assay [12]. Further, the z-score in [13] was -2.76 (inactive); in assay [15], 1.49 (inactive); in [16] it was 1.95 (inactive); in [17], 0.643 (inactive); in [18], 0.209 (inactive); in assay [19], -2. The results for the composite z-score in [14] and in assay [20] were -1.88 (inactive) and 0.0153, respectively.

Consider `COCCOC(=O)N1C(=O)[C@@]2(c3ccccc31)[C@H](c1ccc(OCCO)cc1)N1[C@H](c3ccccc3)[C@H](c3ccccc3)OC(=O)[C@H]1[C@@H]2C(=O)N1CCN(c2ncccn2)CC1`, for which the z-score was -0.158 in assay [1]; 1.39 in assay [2]; -0.29 in assay [3]; -1.12 in assay [4]; -1.12 in assay [5]; 1.03 in [6]. Besides, the z-score in assay [7] is 0.358 (inactive); in assay [8], 0.1; in assay [9], -1.1; in [10] it was 0.345 (inactive); in assay [11], 0.19; in assay [12] it was 1.03 (inactive). For the same compound, the z-score in assay [13] was -0.268 (inactive); in assay [15], 1.89 (inactive); in [16], 2.29 (inactive); in assay [17] it was -0.441 (inactive); in assay [18], -0.849 (inactive); in assay [19] it was 0.603. The composite z-score in [14] was -0.0117 (inactive); in [20], 0.0548.

For `COCCOC(=O)N1C(=O)[C@@]2(c3cc(C#CCCO)ccc31)[C@H](C(=O)N1CCc3cc(OC)c(OC)cc3C1)[C@H]1C(=O)O[C@H](c3ccccc3)[C@H](c3ccccc3)N1[C@@H]2c1ccccc1OCCO`, the z-score in assay [1] was 0.373; in assay [2] it was 0.514; in assay [3], 1.61; in assay [4] it was 1.1; in assay [5] it was 0.458; in [6], 0.228. Besides, the z-score in assay [7] was 1.58 (inactive); in assay [8] it was -0.647; in assay [9], -1.23; in [10], 0.456 (inactive); in assay [11], 0.713; in assay [12] it was 1.68 (inactive). Also, the z-score in [13] was 0.208 (inactive); in [15] it was 1.38 (inactive); in [16], 2.69 (inactive); in assay [17], 0.497 (inactive); in assay [18] it was 0.74 (inactive); in [19] it was 1.01. Further, the figures for the composite z-score in assay [14] and in assay [20] were 0.0306 (inactive) and -0.0945, respectively.

As for `C=CC[C@]1(C(=O)N(C)C)COC(c2ccc(OCCCO)cc2)=N1`, the z-score was 0.345 in assay [1]; 0.911 in assay [2]; -0.8 in assay [3]; -0.424 in assay [4]; 0.304 in [5]; -1.26 in [6]. Also, the z-score is -0.133 (inactive) in assay [7]; -0.676 in [8]; 1.23 in assay [9]; -0.497 (inactive) in assay [10]; 0.0446 in assay [11]; -2.54 (inactive) in assay [12]. Also, the z-score in assay [13] was 0.41 (inactive); in assay [15], 1.21 (inactive); in assay [16], 0.919 (inactive); in assay [17], 0.386 (inactive); in assay [18], -2.8 (inactive); in [19] it was 0.764. The composite z-score was -0.261 (inactive) in assay [14] and 0.202 in [20].
